# Measurements as given in PubChem BioAssay (NCATS).
# Inconclusive results are not listed. A call without a number means that no potency is given here. The source made the active and inactive calls. Unless noted, the call rests on the fitted dose curve.
# Key:
# [1] = biological target: Cytochrome P450 2C9 (Homo sapiens) (UniProt P11712); experiment: Cytochrome P450 family 2 subfamily C member 9 (CYP2C9) small molecule antagonists: luciferase biochemical (cell-free) qHTS assay (AID 1645842; active means well fitted curve in the direction sought with a large enough effect in the repeat runs; an effect the other way counts as inactive or inconclusive; further: nearly all actives have a fitted effect of over 55% in size; further: potency means the concentration at half of the fitted maximal effect); conditions: P450-Glo CYP2C9 enzyme assay, luciferin luminescence; series mostly up to 57.4 µM
# Summary of the method: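 Luminescence, after 20 min with luciferin detection reagent, reflected CYP2C9 turnover during a 1 h NADPH-driven reaction at 37C. Enzyme-substrate mix contained 0.4% bovine serum albumin and was preincubated with compound 10 min at room temperature.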
# [2] = Cytotoxicity counterscreen for inhibitors of SARS-CoV-2 cell entry (AID 1645845); conditions: cell viability (SARS-CoV-2 entry assay cells); series mostly up to 57.1 µM; further: nearly all actives have a fitted effect of over 50% in size
# Summary of the method: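 Expi293F/hACE2 cells seeded overnight; cpd pin-transferred in DMSO, 1 h preincubation, + media, 48 h 37 C 5% CO2; ATPLite 1step luminescence; normalized to cells and no cells.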
# [3] = Primary qHTS to identify inhibitors of SARS-CoV-2 cell entry (AID 1645846); conditions: SARS-CoV-2 pseudovirus cell entry assay, luminescence; activity change, negative = inhibition: at 57.1 µM (top of the series) unless noted; series mostly up to 57.1 µM; further: nearly all actives have a fitted effect of over 45% in size
# Summary of the method: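 Entry measured by luciferase signal 48 h after adding SARS-CoV-2-S pseudotyped MLV particles to HEK293-ACE2 cells preincubated 1 h with compounds. Normalisation: bald particles and spike particles.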
# [4] = VSVG counterscreen qHTS to identify inhibitors of SARS-CoV-2 cell entry (AID 1645847); conditions: VSV-G pseudotyped particle entry, luciferase; series mostly up to 57.2 µM; further: potency means the concentration at half of the fitted maximal effect; nearly all actives have a fitted effect of over 65% in size
# Summary of the method: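 Luminescence read after 48 h infection at 37 C with VSV-G-pseudotyped MLV particles, following 1 h compound exposure of Expi293F cells stably expressing human ACE2; scaled between bald particle and VSV-G particle wells.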
# [5] = Primary qHTS for inhibitors of nuclear receptor binding SET domain protein 2 (NSD2) in an isogenic RCH-ACV NSD2 p.E1099K mutant (9B) (AID 1645876; active means well fitted curve in the direction sought with a large enough effect; an effect the other way counts as inactive or inconclusive; further: nearly all actives have a fitted effect of over 70% in size; further: potency means the concentration at half of the fitted maximal effect); conditions: RCH-ACV NSD2 E1099K (9B) viability, CellTiter-Glo, 72 h; series mostly up to 44.9 µM
# [6] = Primary qHTS for inhibitors of nuclear receptor binding SET domain protein 2 (NSD2) in an RCH-ACV wild type WT cells (2C) (AID 1645877; active means well fitted curve in the direction sought with a large enough effect; an effect the other way counts as inactive or inconclusive; further: nearly all actives have a fitted effect of over 70% in size; further: potency means the concentration at half of the fitted maximal effect); conditions: RCH-ACV (leukaemia line) NSD2 WT (2C) viability, CellTiter-Glo, 72 h; series mostly up to 44.9 µM
# [7] = biological target: Cytochrome P450 3A4 (Homo sapiens) (UniProt P08684); experiment: Cytochrome P450 family 3 subfamily A member 4 (CYP3A4) small molecule antagonists: luciferase qHTS assay (AID 1645841; active means well fitted curve in the direction sought with a large enough effect in the repeat runs; an effect the other way counts as inactive or inconclusive; further: nearly all actives have a fitted effect of over 45% in size; further: potency means the concentration at half of the fitted maximal effect); conditions: P450-Glo CYP3A4 enzyme assay, luciferin luminescence; series mostly up to 57.4 µM
# Summary of the method: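 P450-Glo CYP3A4 enzyme with proluciferin substrate was preincubated with DMSO-dissolved compounds for 10 min at room temperature. NADPH regeneration solution started a 1 h reaction. Detection reagent stopped it, and luminescence was read after 20 min.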
# Papain (Carica papaya) = Papain (Carica papaya) (UniProt P00784); experiment: Primary qHTS assay for inhibitors of the protease papain (AID 1645873; active means well fitted curve in the direction sought with a large enough effect; an effect the other way counts as inactive or inconclusive;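 further: papain turnover of Z-FR-AMC read as the AMC fluorescence gain over 10 min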); conditions: papain Z-FR-AMC cleavage, AMC fluorescence; series mostly up to 49.8 µM
# Papain (Carica papaya), sequence (P00784 whole entry, looked up): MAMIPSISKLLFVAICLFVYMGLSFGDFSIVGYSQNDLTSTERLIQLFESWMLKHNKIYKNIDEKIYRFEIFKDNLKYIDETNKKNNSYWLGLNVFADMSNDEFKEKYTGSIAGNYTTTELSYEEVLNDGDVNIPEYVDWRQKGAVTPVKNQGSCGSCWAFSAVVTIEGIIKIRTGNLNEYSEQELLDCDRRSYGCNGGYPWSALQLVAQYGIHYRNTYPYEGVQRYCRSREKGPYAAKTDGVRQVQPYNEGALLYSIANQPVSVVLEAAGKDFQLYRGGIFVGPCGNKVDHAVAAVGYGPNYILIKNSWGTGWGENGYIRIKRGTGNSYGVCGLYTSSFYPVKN
# Cytochrome P450 2C9 (Homo sapiens), sequence (P11712 whole entry, looked up): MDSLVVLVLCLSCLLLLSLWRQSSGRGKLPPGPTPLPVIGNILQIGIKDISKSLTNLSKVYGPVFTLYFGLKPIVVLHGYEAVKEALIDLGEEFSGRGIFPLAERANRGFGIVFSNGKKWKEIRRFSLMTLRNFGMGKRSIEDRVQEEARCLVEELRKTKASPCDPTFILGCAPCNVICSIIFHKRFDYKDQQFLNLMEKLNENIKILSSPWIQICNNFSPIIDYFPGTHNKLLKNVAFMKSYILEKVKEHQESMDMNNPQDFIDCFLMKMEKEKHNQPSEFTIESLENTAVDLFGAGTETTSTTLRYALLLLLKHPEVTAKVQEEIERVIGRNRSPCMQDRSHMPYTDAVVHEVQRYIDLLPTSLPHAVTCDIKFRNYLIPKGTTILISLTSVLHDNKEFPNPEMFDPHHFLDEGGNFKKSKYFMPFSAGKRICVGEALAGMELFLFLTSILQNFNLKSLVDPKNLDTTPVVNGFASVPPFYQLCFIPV
# Cytochrome P450 3A4 (Homo sapiens), sequence (P08684 whole entry, looked up): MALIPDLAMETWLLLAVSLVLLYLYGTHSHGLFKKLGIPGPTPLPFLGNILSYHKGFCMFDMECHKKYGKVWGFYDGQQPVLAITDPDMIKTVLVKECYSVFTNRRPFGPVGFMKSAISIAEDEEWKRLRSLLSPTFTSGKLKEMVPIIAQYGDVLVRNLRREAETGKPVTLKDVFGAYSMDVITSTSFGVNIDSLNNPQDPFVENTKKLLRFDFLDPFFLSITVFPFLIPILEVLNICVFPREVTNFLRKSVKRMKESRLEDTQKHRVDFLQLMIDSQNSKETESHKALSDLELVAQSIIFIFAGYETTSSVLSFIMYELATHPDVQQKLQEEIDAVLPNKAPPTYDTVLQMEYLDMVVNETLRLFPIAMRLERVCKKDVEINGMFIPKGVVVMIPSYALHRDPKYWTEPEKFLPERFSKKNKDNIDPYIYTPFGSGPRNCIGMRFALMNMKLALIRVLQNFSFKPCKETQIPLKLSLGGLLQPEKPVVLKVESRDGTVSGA
compound,measurement,setting,value
O=C(Nc1ccncc1)C(=O)c1cn(Cc2ccc(Cl)cc2)c2ccccc12,Potency,[1],0.301 µM (active)
same,Potency,[2],inactive
same,"activity change, negative = inhibition",[3],-75.6%
same,Potency,[4],0.961 µM (active)
same,Potency,[5],0.263 µM (active)
same,Potency,[6],0.235 µM (active)
Nc1ccc(Cl)cc1N,Potency,[7],7.96 µM (active)
same,Potency,[1],23.3 µM (active)
Cc1cc(O)ccc1Cl,Potency,[1],inactive
same,Potency,[3],inactive
same,Potency,[5],inactive
same,Potency,[6],inactive
O=C(O)COc1ccccc1,Potency,[1],inactive
same,Potency,[2],inactive
same,Potency,[3],inactive
same,Potency,[5],inactive
same,Potency,[6],inactive
CN(C)[C@@H]1C(=O)C(C(N)=O)=C(O)[C@@]2(O)C(=O)C3=C(O)c4c(O)cccc4[C@@](C)(O)[C@H]3[C@H](O)[C@@H]12,Potency,[1],inactive
same,Potency,[2],inactive
same,Potency,[3],inactive
same,"activity change, negative = inhibition",[3],-8.27%
same,Potency,[6],inactive
O=C(O)c1ccccn1,Potency,[1],inactive
same,Potency,[2],inactive
same,"activity change, negative = inhibition",[3],-3.73%
COCC1(CO)C(=O)C2CCN1CC2 (stereo not drawn),Potency,[1],inactive
same,Potency,[2],inactive
same,"activity change, negative = inhibition",[3],-14.4%
CC(C)(C)C(O)C(Oc1ccc(Cl)cc1)n1cncn1 (stereo not drawn),Potency,[1],21.2 µM (active)
C[C@]12COC(=O)C[C@@H]1CC[C@@H]1[C@H]2CC[C@@]2(C)[C@H]1CC[C@]2(C)O,Potency,[1],inactive
CCOP(=O)(NC(C)C)Oc1ccc(SC)c(C)c1 (stereo not drawn),Potency,[1],9.47 µM (active)
O=C(NCC1CCOCC1)c1cnc(Nc2ccc(Cl)cc2Cl)nc1C(F)(F)F,Potency,[7],inactive
same,Potency,[2],inactive
same,Potency,[5],inactive
same,Potency,[6],inactive
CC(Cc1ccc(O)cc1)NCC(O)c1cc(O)cc(O)c1 (stereo not drawn),Potency,[1],inactive
same,Potency,[2],inactive
same,Potency,[3],inactive
same,Potency,Papain (Carica papaya),inactive
CC[N+]1(CCOC(=O)C(O)(c2ccccc2)c2ccccc2)CCCCC1,Potency,[7],inactive
same,Potency,[1],inactive
same,"activity change, negative = inhibition",[3],-23.2%
same,Potency,[5],inactive
same,Potency,[6],inactive
O=[N+]([O-])c1ccc([As](=O)(O)O)cc1,Potency,[7],inactive
same,Potency,[1],inactive
same,Potency,[2],inactive
same,"activity change, negative = inhibition",[3],1.4%
